From PMC7862700, “An all-to-all approach to the identification of sequence-specific readers for epigenetic DNA modifications on cytosine”

Columns and labels:
Assay in all cases: DAPPL (digital affinity profiling via proximity ligation, sequencing); 10 mM Tris-HCl pH 7.5, 50 mM NaCl, 1 mM DTT, 4% glycerol, room temperature, 30 min; GST-TFs on glutathione beads, 16-mer random dsDNA library, 0.1% formaldehyde crosslink after washing; high values mean tight binding
Conditions in all cases: protein: recombinant; tags: N-terminal GST; dsDNA, one strand shown
[1] = biological target: T1, FLI1 (Homo sapiens, UniProt Q01543 1-452)
T1 sequence: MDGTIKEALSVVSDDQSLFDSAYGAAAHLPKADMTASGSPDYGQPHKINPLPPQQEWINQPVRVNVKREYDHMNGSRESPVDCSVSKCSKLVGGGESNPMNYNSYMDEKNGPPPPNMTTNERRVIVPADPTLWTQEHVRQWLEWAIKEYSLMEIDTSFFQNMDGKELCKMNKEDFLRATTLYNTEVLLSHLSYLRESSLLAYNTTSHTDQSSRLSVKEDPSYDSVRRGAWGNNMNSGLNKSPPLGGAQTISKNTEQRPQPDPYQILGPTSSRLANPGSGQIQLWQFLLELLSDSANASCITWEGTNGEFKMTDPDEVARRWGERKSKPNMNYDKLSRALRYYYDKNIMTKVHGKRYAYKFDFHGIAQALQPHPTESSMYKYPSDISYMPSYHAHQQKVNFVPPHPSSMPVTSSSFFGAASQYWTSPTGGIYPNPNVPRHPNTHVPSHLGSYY
Outline: (§1)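 Human transcription factors carrying a GST fusion were produced in yeast, bound to glutathione beads, tagged with DNA barcodes and pooled together with a tag-only sample. Each pool was held with 200 nmole of a random double-stranded 16-mer DNA library in Tris/NaCl/DTT/glycerol buffer for 30 min at room temperature, then washed, crosslinked in 0.1% formaldehyde, proximity-ligated with BsaI/T4 ligase (1 h, 37 °C), PCR-amplified and sequenced on an Illumina NextSeq500. Binding signal is the read frequency of each hexamer for a given factor divided by its frequency in the tag-only sample.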

[2] = biological target: T2, ELK1 (Homo sapiens, UniProt P19419 1-428)
T2 sequence: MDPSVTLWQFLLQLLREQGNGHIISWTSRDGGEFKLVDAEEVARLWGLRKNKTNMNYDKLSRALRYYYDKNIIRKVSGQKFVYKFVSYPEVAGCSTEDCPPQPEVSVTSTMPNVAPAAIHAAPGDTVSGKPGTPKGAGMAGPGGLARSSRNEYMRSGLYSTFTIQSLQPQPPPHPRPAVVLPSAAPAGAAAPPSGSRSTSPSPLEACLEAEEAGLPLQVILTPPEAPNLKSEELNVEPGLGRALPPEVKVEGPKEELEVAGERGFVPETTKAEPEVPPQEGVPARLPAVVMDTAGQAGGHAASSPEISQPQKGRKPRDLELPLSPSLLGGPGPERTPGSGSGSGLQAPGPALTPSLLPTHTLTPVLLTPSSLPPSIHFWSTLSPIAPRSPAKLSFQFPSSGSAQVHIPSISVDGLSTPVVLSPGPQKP
Outline: as §1

[3] = biological target: T3, GABPA (Homo sapiens, UniProt Q06546 1-454)
T3 sequence: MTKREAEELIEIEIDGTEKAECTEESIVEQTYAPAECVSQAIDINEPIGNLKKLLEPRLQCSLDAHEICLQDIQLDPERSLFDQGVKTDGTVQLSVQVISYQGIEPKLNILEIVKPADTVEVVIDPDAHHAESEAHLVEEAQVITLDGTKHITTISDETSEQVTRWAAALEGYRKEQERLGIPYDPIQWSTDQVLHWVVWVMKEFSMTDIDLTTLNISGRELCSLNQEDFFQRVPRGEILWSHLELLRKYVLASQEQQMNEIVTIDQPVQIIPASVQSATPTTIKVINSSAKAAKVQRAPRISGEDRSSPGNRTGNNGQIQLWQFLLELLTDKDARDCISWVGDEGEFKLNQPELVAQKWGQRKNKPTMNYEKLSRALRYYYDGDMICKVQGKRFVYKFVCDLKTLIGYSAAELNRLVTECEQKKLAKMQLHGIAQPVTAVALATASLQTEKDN
Outline: as §1

[4] = biological target: T4, ERG (Homo sapiens, UniProt P11308 1-479)
T4 sequence: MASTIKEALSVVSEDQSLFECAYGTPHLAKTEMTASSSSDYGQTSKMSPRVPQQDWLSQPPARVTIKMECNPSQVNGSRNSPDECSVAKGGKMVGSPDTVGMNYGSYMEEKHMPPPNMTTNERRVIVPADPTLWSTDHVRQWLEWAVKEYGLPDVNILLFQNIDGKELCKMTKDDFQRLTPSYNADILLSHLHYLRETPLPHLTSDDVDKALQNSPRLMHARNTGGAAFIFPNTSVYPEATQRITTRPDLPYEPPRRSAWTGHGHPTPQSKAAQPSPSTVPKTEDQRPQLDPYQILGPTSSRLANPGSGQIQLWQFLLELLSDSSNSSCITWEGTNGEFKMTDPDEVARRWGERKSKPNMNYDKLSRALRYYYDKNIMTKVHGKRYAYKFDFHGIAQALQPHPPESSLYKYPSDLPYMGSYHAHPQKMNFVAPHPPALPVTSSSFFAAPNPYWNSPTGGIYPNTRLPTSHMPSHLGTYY
Outline: as §1

[5] = biological target: ELF1 (Homo sapiens, UniProt P32519 1-619)
Sequence of ELF1 (P32519 whole entry): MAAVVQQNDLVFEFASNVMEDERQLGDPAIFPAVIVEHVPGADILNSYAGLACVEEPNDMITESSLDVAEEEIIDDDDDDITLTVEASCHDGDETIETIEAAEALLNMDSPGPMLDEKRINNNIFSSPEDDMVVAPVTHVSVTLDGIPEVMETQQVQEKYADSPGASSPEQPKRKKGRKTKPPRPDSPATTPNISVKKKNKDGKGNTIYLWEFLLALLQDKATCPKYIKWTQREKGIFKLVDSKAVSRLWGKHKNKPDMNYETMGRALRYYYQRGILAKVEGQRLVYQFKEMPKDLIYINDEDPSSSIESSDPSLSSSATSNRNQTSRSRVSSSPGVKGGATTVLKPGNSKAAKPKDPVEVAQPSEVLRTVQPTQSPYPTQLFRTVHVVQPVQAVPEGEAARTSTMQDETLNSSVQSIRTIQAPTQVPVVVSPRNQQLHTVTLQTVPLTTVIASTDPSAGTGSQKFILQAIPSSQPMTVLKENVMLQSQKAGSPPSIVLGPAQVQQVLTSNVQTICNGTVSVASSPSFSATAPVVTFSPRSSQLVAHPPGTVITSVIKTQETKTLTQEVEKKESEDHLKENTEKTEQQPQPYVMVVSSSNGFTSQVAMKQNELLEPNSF
Outline: as §1

[6] = biological target: T5, EHF (Homo sapiens, UniProt Q9NZC4 1-300)
T5 sequence: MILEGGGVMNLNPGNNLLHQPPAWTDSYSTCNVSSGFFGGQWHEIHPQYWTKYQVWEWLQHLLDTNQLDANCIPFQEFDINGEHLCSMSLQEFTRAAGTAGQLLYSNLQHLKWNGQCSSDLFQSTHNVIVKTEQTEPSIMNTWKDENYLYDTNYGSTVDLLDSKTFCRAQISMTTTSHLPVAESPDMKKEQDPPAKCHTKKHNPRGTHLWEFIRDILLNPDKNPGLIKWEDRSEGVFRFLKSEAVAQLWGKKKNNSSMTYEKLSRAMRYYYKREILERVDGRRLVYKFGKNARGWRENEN
Outline: as §1

[7] = biological target: SPI1 (Homo sapiens, UniProt P17947 1-270)
Outline: as §1

[8] = biological target: SPIB (Homo sapiens, UniProt Q01892 1-262)
Sequence of SPIB (Q01892 whole entry): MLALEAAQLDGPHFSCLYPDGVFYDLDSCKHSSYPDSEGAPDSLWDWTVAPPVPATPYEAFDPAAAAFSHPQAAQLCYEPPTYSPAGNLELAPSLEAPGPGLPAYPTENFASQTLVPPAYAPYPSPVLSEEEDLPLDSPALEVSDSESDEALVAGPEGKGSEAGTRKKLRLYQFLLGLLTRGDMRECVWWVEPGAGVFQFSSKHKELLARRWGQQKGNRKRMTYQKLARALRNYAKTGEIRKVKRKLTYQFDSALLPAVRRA
Outline: as §1

[9] = biological target: T6, ELK3 (Homo sapiens, UniProt P41970 1-407)
T6 sequence: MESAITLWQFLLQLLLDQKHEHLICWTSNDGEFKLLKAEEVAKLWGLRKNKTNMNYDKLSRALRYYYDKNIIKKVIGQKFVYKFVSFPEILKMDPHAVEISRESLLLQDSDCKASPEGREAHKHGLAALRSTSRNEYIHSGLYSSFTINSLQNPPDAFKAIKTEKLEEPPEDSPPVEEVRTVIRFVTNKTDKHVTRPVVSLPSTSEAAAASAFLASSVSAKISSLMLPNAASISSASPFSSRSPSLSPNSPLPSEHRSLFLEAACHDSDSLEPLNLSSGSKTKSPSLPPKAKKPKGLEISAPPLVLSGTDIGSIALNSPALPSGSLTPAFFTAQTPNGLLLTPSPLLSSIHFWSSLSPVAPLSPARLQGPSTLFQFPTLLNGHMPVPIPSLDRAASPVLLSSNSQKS
Outline: as §1

Sequence | binding signal [1] | binding signal [2] | binding signal [3] | binding signal [4] | binding signal [5] | binding signal [6] | binding signal [7] | binding signal [8] | binding signal [9]
TTTTCC | 1.9 fold enrichment (6-mer frequency, TF over GST control) | 1.68 fold enrichment (6-mer frequency, TF over GST control) | 1.71 fold enrichment (6-mer frequency, TF over GST control) | 1.76 fold enrichment (6-mer frequency, TF over GST control) | 1.6 fold enrichment (6-mer frequency, TF over GST control) | 1.76 fold enrichment (6-mer frequency, TF over GST control) | 1.75 fold enrichment (6-mer frequency, TF over GST control) | 1.79 fold enrichment (6-mer frequency, TF over GST control) | 1.82 fold enrichment (6-mer frequency, TF over GST control)
AAAATA | 1.17 fold enrichment (6-mer frequency, TF over GST control) | 1.12 fold enrichment (6-mer frequency, TF over GST control) | 1.18 fold enrichment (6-mer frequency, TF over GST control) | 1.19 fold enrichment (6-mer frequency, TF over GST control) | 1.19 fold enrichment (6-mer frequency, TF over GST control) | 1.13 fold enrichment (6-mer frequency, TF over GST control) | 1.18 fold enrichment (6-mer frequency, TF over GST control) | 1.23 fold enrichment (6-mer frequency, TF over GST control) | 1.17 fold enrichment (6-mer frequency, TF over GST control)
CCGATT | 1.42 fold enrichment (6-mer frequency, TF over GST control) | 1.35 fold enrichment (6-mer frequency, TF over GST control) | 1.32 fold enrichment (6-mer frequency, TF over GST control) | 1.34 fold enrichment (6-mer frequency, TF over GST control) | 1.36 fold enrichment (6-mer frequency, TF over GST control) | 1.4 fold enrichment (6-mer frequency, TF over GST control) | 1.31 fold enrichment (6-mer frequency, TF over GST control) | 1.4 fold enrichment (6-mer frequency, TF over GST control) | 1.29 fold enrichment (6-mer frequency, TF over GST control)
CCAATT | 1.2 fold enrichment (6-mer frequency, TF over GST control) | 1.24 fold enrichment (6-mer frequency, TF over GST control) | 1.25 fold enrichment (6-mer frequency, TF over GST control) | 1.24 fold enrichment (6-mer frequency, TF over GST control) | 1.16 fold enrichment (6-mer frequency, TF over GST control) | 1.25 fold enrichment (6-mer frequency, TF over GST control) | 1.23 fold enrichment (6-mer frequency, TF over GST control) | 1.28 fold enrichment (6-mer frequency, TF over GST control) | 1.18 fold enrichment (6-mer frequency, TF over GST control)
TGTATG | 1.31 fold enrichment (6-mer frequency, TF over GST control) | 1.16 fold enrichment (6-mer frequency, TF over GST control) | 1.25 fold enrichment (6-mer frequency, TF over GST control) | 1.14 fold enrichment (6-mer frequency, TF over GST control) | 1.23 fold enrichment (6-mer frequency, TF over GST control) | 1.2 fold enrichment (6-mer frequency, TF over GST control) | 1.18 fold enrichment (6-mer frequency, TF over GST control) | 1.16 fold enrichment (6-mer frequency, TF over GST control) | 1.22 fold enrichment (6-mer frequency, TF over GST control)
GCGACT | 1.15 fold enrichment (6-mer frequency, TF over GST control) | 1.26 fold enrichment (6-mer frequency, TF over GST control) | 1.13 fold enrichment (6-mer frequency, TF over GST control) | 1.24 fold enrichment (6-mer frequency, TF over GST control) | 1.22 fold enrichment (6-mer frequency, TF over GST control) | 1.21 fold enrichment (6-mer frequency, TF over GST control) | 1.2 fold enrichment (6-mer frequency, TF over GST control) | 1.33 fold enrichment (6-mer frequency, TF over GST control) | 1.25 fold enrichment (6-mer frequency, TF over GST control)
ATTATT | 1.14 fold enrichment (6-mer frequency, TF over GST control) | 1.17 fold enrichment (6-mer frequency, TF over GST control) | 1.1 fold enrichment (6-mer frequency, TF over GST control) | 1.17 fold enrichment (6-mer frequency, TF over GST control) | 1.13 fold enrichment (6-mer frequency, TF over GST control) | 1.16 fold enrichment (6-mer frequency, TF over GST control) | 1.02 fold enrichment (6-mer frequency, TF over GST control) | 1.12 fold enrichment (6-mer frequency, TF over GST control) | 1.14 fold enrichment (6-mer frequency, TF over GST control)
TGGCTT | 1.27 fold enrichment (6-mer frequency, TF over GST control) | 1.21 fold enrichment (6-mer frequency, TF over GST control) | 1.33 fold enrichment (6-mer frequency, TF over GST control) | 1.31 fold enrichment (6-mer frequency, TF over GST control) | 1.28 fold enrichment (6-mer frequency, TF over GST control) | 1.26 fold enrichment (6-mer frequency, TF over GST control) | 1.24 fold enrichment (6-mer frequency, TF over GST control) | 1.26 fold enrichment (6-mer frequency, TF over GST control) | 1.23 fold enrichment (6-mer frequency, TF over GST control)
